Consider 40 compounds from PubChem BioAssay.

Each structure is given as a SMILES string. A number with no mark means an inactive call. The rule behind the calls is not given here. Where a SMILES comes first, the peptide text is derived from it. [ ]: non-standard residue; d: D form. The star is where a group is joined. ξ: configuration not given here. Cbz = O=C(OCc1ccccc1)*; ξK = NCCCCC(N)C(=O)O

The target of the assay is Pantothenate synthetase (Mycobacterium tuberculosis (strain ATCC 25618 / H37Rv)) (UniProt P9WIL5). The assay is described as follows: Recombinant Mtb pantothenate synthetase (PanC) inhibitors, coupled enzyme, confirmatory (AID 375).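 Note: 0% = full reaction with vehicle and 100% = no enzyme background.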 To be noted: coupled enzyme assay; at 10 µM, stronger effect = higher value.
Pantothenate synthetase (Mycobacterium tuberculosis (strain ATCC 25618 / H37Rv)), sequence (P9WIL5 whole entry, looked up): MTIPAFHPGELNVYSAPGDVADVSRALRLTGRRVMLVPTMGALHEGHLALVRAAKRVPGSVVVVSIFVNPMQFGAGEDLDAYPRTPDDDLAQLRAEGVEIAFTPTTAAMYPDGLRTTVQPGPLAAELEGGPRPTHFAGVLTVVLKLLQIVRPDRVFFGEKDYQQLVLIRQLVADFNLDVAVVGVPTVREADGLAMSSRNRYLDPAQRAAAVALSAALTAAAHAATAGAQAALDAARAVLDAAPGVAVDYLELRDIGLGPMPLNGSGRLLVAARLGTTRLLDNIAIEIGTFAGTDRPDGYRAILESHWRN
On to `Cn1c(=O)c2nc(Cl)n(Cc3ccc(Cl)cc3Cl)c2n(C)c1=O`, for which the inhibition was 6%.

As to `COc1ccc(C(=O)NCCc2nnc(SCc3nc4ccccc4c(=O)[nH]3)n2C)cc1`, the inhibition was 0%.

For `C[N+](C)(C)CCCCCCCCCC[N+](C)(C)C`, the inhibition was 4%.

On to `CCN(CC)C(=O)Cn1c(=O)n(Cc2ccccc2Cl)c2c1c(=O)n(C)c(=O)n2C`, for which the inhibition was 3%.

In the case of `O=C(NCCC1=CCCCC1)C1CCN(S(=O)(=O)c2cccc3nsnc23)CC1`, the inhibition was 10%.

In the case of `Cc1ccc(OC(=O)CCc2c(C)nc3ncnn3c2C)cc1`, the inhibition was 0%.

For `O=C(O)c1cccc(NS(=O)(=O)c2ccc3nnn(O)c3c2)c1`, the inhibition is 0%.

`COCC(=O)Nc1c(C(=O)Nc2ccccc2OC)oc2ccccc12`: the inhibition is 1%.

Consider `COc1ccc2cc(C(=O)NCc3ccco3)c(=Nc3ccc(C(=O)O)cc3)oc2c1`, for which the inhibition was 0%.

On to `CC1CCC2C(C1)c1sc(=O)[nH]c1SC2(C)C` (stereo not given), for which the inhibition was 2%.

For the compound `CCCn1c(NCc2cc(C)ccc2O)nc2ccccc21`, the inhibition is 0%.

Consider `N#C/C(=C(/O)COC(=O)CCC1CCCCC1)c1nc2ccccc2[nH]1`, for which the inhibition is 6%.

Turning to `COC(=O)c1cc(OC)c(OCc2cc(C(=O)OC)oc2C)c(OC)c1`, the inhibition was 2%.

As to `COc1ccc(C(=O)NCc2nnc(SCC(=O)Nc3cc(C)cc(C)c3)o2)cc1OC`, the inhibition was 0%.

Regarding `COC(=O)c1cccc(S(=O)(=O)N2CCN(c3nc4ccccc4s3)CC2)c1`, the inhibition is 2%.

Take `CC1CN(C(=O)c2scc3c2OCCO3)CC(C)O1` (stereo not given): the inhibition is 2%.

On to `CCN1CCN(CCCNC(=O)c2cc3sccc3n2CC)CC1`, for which the inhibition was 0%.

Consider `Cc1ccc(-n2ncc(C(=O)N3CCc4ccccc4C3)c2NC(=O)c2ccco2)cc1C`, for which the inhibition is 0%.

For `COc1ccccc1CNS(=O)(=O)c1ccc(NC(C)=O)cc1`, the inhibition was 0%.

On to `CCOc1ccc(C(=O)N2CCC(C(=O)c3ccc4c(c3)OCCO4)CC2)cc1`, for which the inhibition is 7%.

Turning to `N[C@@H](Cc1ccc(O)c(I)c1)C(=O)O`, the inhibition was 6%.

For the compound `N#Cc1nc(COc2ccc(Br)cc2)oc1N1CCCC1`, the inhibition is 16%.

On to `O=C1c2ccccc2C(=O)N1CCN1CCCCC1`, for which the inhibition was 7%.

`CCn1c(CCC(=O)Nc2nc3c(s2)CCCC3)nc2cc(S(=O)(=O)N(C)C)ccc21`: the inhibition was 3%.

In the case of `CC(=O)Nc1c2c(nn1-c1ccc(C)cc1C)CSC2`, the inhibition is 0%.

For `COc1ccc(C2C(C(=O)c3sc(C)nc3C)=C(O)C(=O)N2CCN2CCOCC2)cc1` (stereo not given), the inhibition is 0%.

In the case of `COc1cc2c(C)nc(C)c(C#N)c2cc1OC`, the inhibition was 0%.

In the case of `O=C(c1ccco1)N1CCN(S(=O)(=O)c2ccc(C3CCCCC3)cc2)CC1`, the inhibition is 3%.

For the compound `COC(=O)C(F)(F)Sc1c(C)[nH]c2ccccc12`, the inhibition is 3%.

With `COCCOC(=O)c1c(C)nc(SCC(=O)Nc2ccc(OC)cc2)c(C#N)c1-c1ccco1`, the inhibition was 0%.

For the compound `Clc1ccc(OCc2nc(-c3ccccn3)no2)c(Br)c1`, the inhibition was 0%.

As to `CCOc1ccccc1C(=O)Nc1nnc(CC)s1`, the inhibition was 0%.

`CCOCCCNC(=O)C(NC(=O)c1ccccn1)c1ccc(C)cc1` (stereo not given): the inhibition is 0%.

For `O=C(Cn1ccc2ccccc2c1=O)NCCC(=O)NC1CCN(Cc2ccccc2)CC1`, the inhibition is 0%.

Turning to `CCCn1c2c(c(O)c(C(=O)NC)c1=O)CCCC2`, the inhibition is 5%.

Take `COC(=O)C(CCCCNC(=O)OCc1ccccc1)NC(=O)CN` (stereo not given) (H-Gly-[ξK](Cbz)-OMe): the inhibition was 0%.

As to `CC(NC(=O)C1CCCN(S(=O)(=O)c2cccs2)C1)c1ccccc1` (stereo not given), the inhibition is 0%.

Consider `Cc1nc(-c2ccc(NC(=O)c3cccs3)cc2)cs1`, for which the inhibition is 0%.

Turning to `COCCCNC(=O)CCc1nc(-c2ccccc2Cl)no1`, the inhibition is 0%.

Take `COc1ccc(C)cc1-n1c(N)c(C#N)c(C#N)c1-c1ccc(OC)c(OC)c1OC`: the inhibition was 4%.

As a reminder, the inhibition is the relative decrease from the control value, in per cent.
